Results reported in PubChem BioAssay AID1159580 (chemical genetic matrix, 2015).
Hit rate of the full screen: of about 5,500 compounds, about 2,000 (36%) were called active. Another 18% or so got no clear call; they are omitted. Cut-off read from the data, not from the text of the source: active = normalized growth mostly below about 0.91 (no sharp cut-off); inconclusive = no clear call, values can overlap the other calls; inactive = mostly above about 0.92. The list shows a part of the results.

Experiment: chemical genetic growth profiling, strain panel (AID 1159580);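 note: tested at 20 µM; growth read once vehicle control cultures reached saturation at 30 °C; 1 = growth at the plate median or of vehicle wells; lower values mean less growth of the strain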
Conditions: growth OD

Measured: normalized growth

COc1ccc(C(CN(C)C)C2(O)CCCCC2)cc1 (stereo unspecified)
inactive: S. cerevisiae deletion strains, locus YKL009W, strain mrt4, stronger effect = lower value 0.978 | S. cerevisiae deletion strains, locus YKL068W, stronger effect = lower value 0.996 | S. cerevisiae deletion strains, locus YKL085W, strain MDH1 (second series), stronger effect = lower value 0.994 | S. cerevisiae deletion strains, locus YKL085W, strain MDH1, stronger effect = lower value 0.994 | S. cerevisiae deletion strains, locus YKL160W, strain elf1, stronger effect = lower value 0.97 | S. cerevisiae deletion strains, locus YKL190W, strain CNB1, stronger effect = lower value 1 | S. cerevisiae deletion strains, locus YKR001C, strain vps1, stronger effect = lower value 0.977 | S. cerevisiae deletion strains, locus YKR026C, strain gcn3, stronger effect = lower value 0.994 | S. cerevisiae deletion strains, locus YKR091W, strain srl3, stronger effect = lower value 0.969 | S. cerevisiae deletion strains, locus YLL001W, strain dnm1, stronger effect = lower value 0.981 | S. cerevisiae deletion strains, locus YLL026W, stronger effect = lower value 0.997 | S. cerevisiae deletion strains, locus YLL041C, strain sdh2, stronger effect = lower value 0.979 | S. cerevisiae deletion strains, locus YLR027C, strain aat2, stronger effect = lower value 0.989 | S. cerevisiae deletion strains, locus YLR039C, strain RIC1, stronger effect = lower value 1.05 | S. cerevisiae deletion strains, locus YLR058C, strain SHM2, stronger effect = lower value 1.01 | S. cerevisiae deletion strains, locus YLR102C, strain apc9, stronger effect = lower value 0.989 | S. cerevisiae deletion strains, locus YLR113W, strain HOG1, stronger effect = lower value 1.04 | S. cerevisiae deletion strains, locus YLR221C, strain rsa3, stronger effect = lower value 1.01 | S. cerevisiae deletion strains, locus YLR258W, strain gsy2, stronger effect = lower value 0.978 | S. cerevisiae deletion strains, locus YLR262C, strain YPT6 (second series), stronger effect = lower value 0.966 | S. cerevisiae deletion strains, locus YLR262C, strain YPT6, stronger effect = lower value 1.03 | S. cerevisiae deletion strains, locus YLR268W, strain sec22, stronger effect = lower value 0.981 | S. cerevisiae deletion strains, locus YLR320W, strain mms22, stronger effect = lower value 1.02 | S. cerevisiae deletion strains, locus YLR330W, strain CHS5, stronger effect = lower value 1.01 | S. cerevisiae deletion strains, locus YLR342W, strain FKS1 (second series), stronger effect = lower value 1.03 | S. cerevisiae deletion strains, locus YLR342W, strain FKS1, stronger effect = lower value 0.976 | S. cerevisiae deletion strains, locus YLR357W, strain rsc2, stronger effect = lower value 0.936 | S. cerevisiae deletion strains, locus YLR370C, strain arc18, stronger effect = lower value 0.989 | S. cerevisiae deletion strains, locus YLR371W, strain rom2, stronger effect = lower value 0.985 | S. cerevisiae deletion strains, locus YLR384C, strain iki3, stronger effect = lower value 0.996 | S. cerevisiae deletion strains, locus YLR418C, strain cdc73, stronger effect = lower value 0.96 | S. cerevisiae deletion strains, locus YML016C, strain PPZ1, stronger effect = lower value 1.01 | S. cerevisiae deletion strains, locus YML032C, strain rad52, stronger effect = lower value 0.991 | S. cerevisiae deletion strains, locus YML120C, strain ndi1, stronger effect = lower value 1 | S. cerevisiae deletion strains, locus YML124C, strain tub3, stronger effect = lower value 0.989 | S. cerevisiae deletion strains, locus YMR058W, strain fet3, stronger effect = lower value 0.989 | S. cerevisiae deletion strains, locus YMR078C, strain ctf18, stronger effect = lower value 0.993 | S. cerevisiae deletion strains, locus YMR125W, strain sto1, stronger effect = lower value 0.919 | S. cerevisiae deletion strains, locus YMR129W, stronger effect = lower value 0.993 | S. cerevisiae deletion strains, locus YMR205C, strain PFK2, stronger effect = lower value 0.998 | S. cerevisiae deletion strains, locus YMR223W, strain ubp8, stronger effect = lower value 0.99 | S. cerevisiae deletion strains, locus YMR231W, strain pep5, stronger effect = lower value 0.978 | S. cerevisiae deletion strains, locus YMR263W, strain SAP30, stronger effect = lower value 1.01 | S. cerevisiae deletion strains, locus YMR307W, strain GAS1, stronger effect = lower value 1 | S. cerevisiae deletion strains, locus YNL067W, strain RPL9B, stronger effect = lower value 0.991 | S. cerevisiae deletion strains, locus YNL071W, strain lat1, stronger effect = lower value 1 | S. cerevisiae deletion strains, locus YNL128W, strain TEP1, stronger effect = lower value 1.01 | S. cerevisiae deletion strains, locus YNL153C, strain GIM3, stronger effect = lower value 1.01 | S. cerevisiae deletion strains, locus YNL183C, strain NPR1, stronger effect = lower value 0.969 | S. cerevisiae deletion strains, locus YNL209W, strain ssb2, stronger effect = lower value 0.981 | S. cerevisiae deletion strains, locus YNL233W, strain BNI4, stronger effect = lower value 1.02 | S. cerevisiae deletion strains, locus YNL248C, strain rpa49, stronger effect = lower value 0.925 | S. cerevisiae deletion strains, locus YNL250W, strain rad50, stronger effect = lower value 0.993 | S. cerevisiae deletion strains, locus YNL271C, strain bni1, stronger effect = lower value 0.987 | S. cerevisiae deletion strains, locus YNL298W, strain CLA4, stronger effect = lower value 0.991 | S. cerevisiae deletion strains, locus YNL307C, strain MCK1, stronger effect = lower value 0.981 | S. cerevisiae deletion strains, locus YNL322C, strain KRE1 (second series), stronger effect = lower value 0.965 | S. cerevisiae deletion strains, locus YNL322C, strain KRE1, stronger effect = lower value 1.01 | S. cerevisiae deletion strains, locus YNR049C, strain mso1, stronger effect = lower value 0.982 | S. cerevisiae deletion strains, locus YNR052C, strain pop2, stronger effect = lower value 0.998 | S. cerevisiae deletion strains, locus YOL006C, strain TOP1, stronger effect = lower value 1.04 | S. cerevisiae deletion strains, locus YOL012C, strain htz1 0.805 | S. cerevisiae deletion strains, locus YOL147C, strain pex11, stronger effect = lower value 0.984 | S. cerevisiae deletion strains, locus YOR001W, strain rrp6, stronger effect = lower value 1.01 | S. cerevisiae deletion strains, locus YOR061W, strain CKA2, stronger effect = lower value 1.01 | S. cerevisiae deletion strains, locus YOR069W, strain VPS5, stronger effect = lower value 0.995 | S. cerevisiae deletion strains, locus YOR070C, strain gyp1, stronger effect = lower value 0.986 | S. cerevisiae deletion strains, locus YOR080W, strain dia2, stronger effect = lower value 0.973 | S. cerevisiae deletion strains, locus YOR083W, strain WHI5, stronger effect = lower value 0.932 | S. cerevisiae deletion strains, locus YOR106W, strain vam3, stronger effect = lower value 0.967 | S. cerevisiae deletion strains, locus YOR136W, strain idh2, stronger effect = lower value 0.986 | S. cerevisiae deletion strains, locus YOR144C, strain elg1, stronger effect = lower value 0.998 | S. cerevisiae deletion strains, locus YOR184W, strain ser1, stronger effect = lower value 1 | S. cerevisiae deletion strains, locus YOR231W, strain MKK1, stronger effect = lower value 1.01 | S. cerevisiae deletion strains, locus YOR265W, strain rbl2, stronger effect = lower value 0.989 | S. cerevisiae deletion strains, locus YOR270C, strain vph1, stronger effect = lower value 0.945 | S. cerevisiae deletion strains, locus YOR290C, strain snf2, stronger effect = lower value 0.974 | S. cerevisiae deletion strains, locus YOR316C, strain cot1, stronger effect = lower value 0.999 | S. cerevisiae deletion strains, locus YPL051W, strain arl3, stronger effect = lower value 0.994 | S. cerevisiae deletion strains, locus YPL055C, strain LGE1, stronger effect = lower value 1.03 | S. cerevisiae deletion strains, locus YPL078C, strain atp4, stronger effect = lower value 0.969 | S. cerevisiae deletion strains, locus YPL106C, strain sse1, stronger effect = lower value 0.977 | S. cerevisiae deletion strains, locus YPL240C, strain hsp82, stronger effect = lower value 0.996 | S. cerevisiae deletion strains, locus YPL241C, strain CIN2, stronger effect = lower value 1 | S. cerevisiae deletion strains, locus YPL256C, strain CLN2, stronger effect = lower value 0.992 | S. cerevisiae deletion strains, locus YPR119W, strain clb2, stronger effect = lower value 0.993 | S. cerevisiae deletion strains, locus YPR141C, strain kar3, stronger effect = lower value 0.991 | S. cerevisiae deletion strains, locus YPR163C, strain tif3, stronger effect = lower value 0.984 | S. cerevisiae deletion strains, locus YPR167C, strain met16, stronger effect = lower value 0.989 | S. cerevisiae deletion strains, strain wtn01, stronger effect = lower value 0.983 | S. cerevisiae strains, strain wild type, stronger effect = lower value 1
